Reference: PubChem BioAssay (Tox21)
Records with an inconclusive call do not appear. The source made the active and inactive calls. Unless noted, calls follow the shape of the dose curve; as a rule, active = well fitted curve in the direction sought with a large enough effect in the repeat runs; inconclusive = weak or mixed curves; inactive = no such curve, though single readings can be large; an effect the other way counts as inactive or inconclusive.

What was measured:
[1] = qHTS assay to identify small molecule antagonists of the thyroid receptor (TR) signaling pathway (AID 743065); also: series mostly up to about 70 µM; nearly all actives have a fitted effect of over 55% in size
How it was run: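 GH3.TRE-Luc rat pituitary cells carrying two TR response elements driving luciferase were plated for 4 h, given compound plus 1 nM T3 (final), and incubated 23.5 h at 37 C. ONE-Glo luminescence measured reporter inhibition; CellTiter-Fluor fluorescence tracked cytotoxicity.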

[2] = test system: thyroid hormone receptor (rat, GH3 cells); experiment: qHTS assay to identify small molecule agonists of the thyroid receptor (TR) signaling pathway (AID 743066; calls by dose curve)
[3] = biological target: Estrogen receptor (Homo sapiens) (UniProt P03372); experiment: qHTS assay to identify small molecule antagonists of the estrogen receptor alpha (ER-alpha) signaling pathway (AID 743069; active = well fitted curve in the direction sought with a large enough effect in the signal ratio in the repeat runs, not every such curve was filed as active; the % refers to the signal ratio)
How it was run: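 A 17beta-estradiol challenge was applied right after compound transfer to ER-alpha-UAS-bla HEK293 cells previously kept in charcoal-stripped serum. Plates stood 18 hr at 37C and 5% CO2; fluorescence was read following 2 hr FRET substrate loading at room temperature.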

[4] = qHTS assay to identify small molecule antagonists of the estrogen receptor alpha (ER-alpha) signaling pathway - cell viability counter screen (AID 743074; calls by dose curve;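 also: HEK293 cells carrying ER-alpha-UAS-bla reporter stimulated with 17beta-estradiol; nearly all actives have a fitted effect of over 45% in size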)
[5] = biological target: Estrogen receptor (Homo sapiens) (UniProt P03372); experiment: qHTS assay to identify small molecule agonists of the estrogen receptor alpha (ER-alpha) signaling pathway (AID 743075; calls by dose curve;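 also: HEK293 GripTite cells with ER-alpha and UAS-driven beta-lactamase reporter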)
[6] = biological target: Estrogen receptor (Homo sapiens) (UniProt P03372); experiment: qHTS assay to identify small molecule agonists of the estrogen receptor alpha (ER-alpha) signaling pathway using the BG1 cell line (AID 743079); also: nearly all actives have a fitted effect of over 20% in size
[7] = qHTS assay to identify small molecule antagonists of the estrogen receptor alpha (ER-alpha) signaling pathway using the BG1 cell line (AID 743080; calls by dose curve;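 also: BG1 cells stimulated with 17beta-estradiol alongside compound; series mostly up to about 70 µM; nearly all actives have a fitted effect of over 25% in size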)
How it was run: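 Quantitative HTS on the Tox21 10K library: BG1 cells with endogenous ER-alpha and ERE-luciferase reporter, 17beta-estradiol stimulation, 21.5 h compound exposure, luminescence endpoint with parallel fluorescence cytotoxicity counter-read.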

[8] = qHTS assay to identify small molecule antagonists of the estrogen receptor alpha (ER-alpha) signaling pathway using the BG1 cell line - cell viability counter screen (AID 743081);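 also: compound given together with 17beta-estradiol as the ER stimulus; series mostly up to about 70 µM; nearly all actives have a fitted effect of over 45% in size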
[9] = biological target: Aromatase (Homo sapiens) (UniProt P11511); experiment: qHTS assay to identify aromatase inhibitors (AID 743083); also: series mostly up to about 70 µM; nearly all actives have a fitted effect of over 55% in size
[10] = qHTS assay to identify aromatase inhibitors - cell viability counter screen (AID 743084);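 also: cells stimulated with testosterone during compound exposure; nearly all actives have a fitted effect of over 55% in size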
[11] = biological target: Aryl hydrocarbon receptor (Homo sapiens) (UniProt P35869); experiment: qHTS assay to identify small molecule that activate the aryl hydrocarbon receptor (AhR) signaling pathway (AID 743085);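 also: HG2L7.5c1 human HepG2 liver cells with stably integrated DRE-driven firefly reporter; series mostly up to about 70 µM; nearly all actives have a fitted effect of over 15% in size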
How it was run: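 24 h compound exposure, 37C, HepG2-derived HG2L7.5c1 cells with DRE-responsive luciferase. Readouts: fluorescence viability, then luminescence at room temperature after 30 min.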

[12] = qHTS assay to identify small molecule that activate the aryl hydrocarbon receptor (AhR) signaling pathway - cell viability counter screen (AID 743086);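 also: HepG2 liver cells carrying the AhR DRE luciferase reporter; series mostly up to about 70 µM; nearly all actives have a fitted effect of over 45% in size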
How it was run: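 HepG2-AhR-luc (HG2L7.5c1) cells, 4000/well, were preincubated 5 h at 37C, exposed to compound in qHTS format for 24 hr at 37C, then given CellTiter-Fluor for 30 min; viability was read as fluorescence in the reporter wells.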

[13] = biological target: Peroxisome proliferator-activated receptor gamma (Homo sapiens) (UniProt P37231); experiment: qHTS assay to identify small molecule agonists of the peroxisome proliferator-activated receptor gamma (PPARg) signaling pathway (AID 743094; active = well fitted activation curve with a large enough effect in the signal ratio in the repeat runs, not every such curve was filed as active; the % refers to the signal ratio)
How it was run: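 Agonism was assessed in a beta-lactamase reporter system, HEK293H cells with a stably integrated UAS-bla construct under PPARg control; the 17 h treatment at 37C preceded a 1 h room-temperature FRET substrate read.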

[14] = biological target: Peroxisome proliferator-activated receptor gamma (Homo sapiens) (UniProt P37231); experiment: qHTS assay to identify small molecule antagonists of the peroxisome proliferator-activated receptor gamma (PPARg) signaling pathway (AID 743191; calls by dose curve; also: series mostly up to about 63 µM; nearly all actives have a fitted effect of over 30% in size)
How it was run: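 GeneBLAzer PPARg UAS-bla HEK293H cells carrying a UAS-driven beta-lactamase reporter were plated at 3000 cells/well, preincubated 5 h at 37C, then given compound for 17 h at 37C; LiveBLAzer B/G FRET substrate was read after 1 h at room temperature.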

[15] = qHTS assay to identify small molecule antagonists of the peroxisome proliferator-activated receptor gamma (PPARg) signaling pathway - cell viability counter screen (AID 743194); also: nearly all actives have a fitted effect of over 55% in size
How it was run: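 PPARg-UAS-bla HEK293H cells were plated, rested 5 h at 37 C, then treated with compounds plus rosiglitazone (50 nM final) for 17 h at 37 C; viability was then read by CellTiter-Glo luminescence after 30 min at room temperature.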

[16] = qHTS assay for small molecule agonists of the antioxidant response element (ARE) signaling pathway (AID 743202; active = well fitted activation curve with a large enough effect in the signal ratio in the repeat runs, not every such curve was filed as active; the % refers to the signal ratio)
How it was run: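 Following a 16 h, 37 C exposure of reporter HepG2 cells (ARE-driven beta-lactamase, 2,000 cells/well) to compounds, FRET substrate was applied for 2 h at room temperature and fluorescence intensity recorded.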

[17] = qHTS assay for small molecule agonists of the antioxidant response element (ARE) signaling pathway - cell viability counter screen (AID 743203; calls by dose curve; also: nearly all actives have a fitted effect of over 55% in size)
How it was run: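 ATP content via CellTiter-Glo luminescence served as the viability measure. Cells: ARE-bla HepG2, 2,000 per well. Exposure: 16 hrs, 37C/5% CO2.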

[18] = qHTS assay for small molecule activators of the heat shock response signaling pathway - cell viability counter screen (AID 743209); also: nearly all actives have a fitted effect of over 50% in size
How it was run: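 Compounds dissolved in DMSO were added to overnight-plated HSE-bla HeLa cells and left 5 h at 37 C. Cell viability was quantified by luminescence using CellTiter-Glo.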

[19] = qHTS assay for small molecule activators of the heat shock response signaling pathway (AID 743210; active = well fitted activation curve with a large enough effect in the signal ratio in the repeat runs, with a control signal flat, not every such curve was filed as active; the % refers to the signal ratio; also: series mostly up to about 63 µM)
How it was run: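 Heat shock element–beta-lactamase HeLa reporter cells; qHTS with compounds for 5 h at 37 C; detection by FRET substrate fluorescence after 2.5 h at RT.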

[20] = qHTS assay to identify small molecule antagonists of the thyroid receptor (TR) signaling pathway - cell viability counter screen (AID 743064); also: nearly all actives have a fitted effect of over 50% in size; also: potency is read from the fitted curve at half-maximal effect
How it was run: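 Compounds were tested on GH3.TRE-Luc cells in the presence of T3 at 1 nM final. Following 23.5 h at 37 °C, cell viability was quantified by CellTiter-Fluor.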
% is scaled to controls: 0 for no effect and ±100 for the full control effect.

Sequence of Peroxisome proliferator-activated receptor gamma (Homo sapiens) (P37231 whole entry, looked up): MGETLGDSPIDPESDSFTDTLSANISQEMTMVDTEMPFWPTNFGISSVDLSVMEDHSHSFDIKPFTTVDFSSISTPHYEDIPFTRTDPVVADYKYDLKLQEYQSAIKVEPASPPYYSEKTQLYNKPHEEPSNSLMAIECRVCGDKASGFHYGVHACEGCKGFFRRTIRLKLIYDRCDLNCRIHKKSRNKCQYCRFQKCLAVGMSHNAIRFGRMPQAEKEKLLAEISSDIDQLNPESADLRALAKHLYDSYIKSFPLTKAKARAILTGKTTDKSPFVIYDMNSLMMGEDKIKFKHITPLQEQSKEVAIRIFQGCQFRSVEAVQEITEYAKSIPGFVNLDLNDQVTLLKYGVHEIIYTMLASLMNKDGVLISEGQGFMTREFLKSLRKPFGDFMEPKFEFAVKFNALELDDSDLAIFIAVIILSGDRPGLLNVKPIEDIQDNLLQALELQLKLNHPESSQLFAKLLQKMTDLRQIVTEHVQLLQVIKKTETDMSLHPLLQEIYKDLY
Sequence of Aromatase (Homo sapiens) (P11511 whole entry, looked up): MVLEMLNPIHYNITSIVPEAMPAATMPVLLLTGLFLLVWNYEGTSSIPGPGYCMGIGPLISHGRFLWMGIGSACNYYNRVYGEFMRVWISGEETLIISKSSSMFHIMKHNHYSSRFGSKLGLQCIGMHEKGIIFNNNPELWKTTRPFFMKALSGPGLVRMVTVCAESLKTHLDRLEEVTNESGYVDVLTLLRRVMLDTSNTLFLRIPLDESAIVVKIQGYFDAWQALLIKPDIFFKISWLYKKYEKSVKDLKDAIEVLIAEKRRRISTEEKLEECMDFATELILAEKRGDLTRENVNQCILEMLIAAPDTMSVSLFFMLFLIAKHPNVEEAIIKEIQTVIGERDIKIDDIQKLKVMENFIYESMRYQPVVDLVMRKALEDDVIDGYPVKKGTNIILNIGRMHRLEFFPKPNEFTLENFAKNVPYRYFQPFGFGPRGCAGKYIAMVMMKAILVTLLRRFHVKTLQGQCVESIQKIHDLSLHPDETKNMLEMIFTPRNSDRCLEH
Sequence of Estrogen receptor (Homo sapiens) (P03372 whole entry, looked up): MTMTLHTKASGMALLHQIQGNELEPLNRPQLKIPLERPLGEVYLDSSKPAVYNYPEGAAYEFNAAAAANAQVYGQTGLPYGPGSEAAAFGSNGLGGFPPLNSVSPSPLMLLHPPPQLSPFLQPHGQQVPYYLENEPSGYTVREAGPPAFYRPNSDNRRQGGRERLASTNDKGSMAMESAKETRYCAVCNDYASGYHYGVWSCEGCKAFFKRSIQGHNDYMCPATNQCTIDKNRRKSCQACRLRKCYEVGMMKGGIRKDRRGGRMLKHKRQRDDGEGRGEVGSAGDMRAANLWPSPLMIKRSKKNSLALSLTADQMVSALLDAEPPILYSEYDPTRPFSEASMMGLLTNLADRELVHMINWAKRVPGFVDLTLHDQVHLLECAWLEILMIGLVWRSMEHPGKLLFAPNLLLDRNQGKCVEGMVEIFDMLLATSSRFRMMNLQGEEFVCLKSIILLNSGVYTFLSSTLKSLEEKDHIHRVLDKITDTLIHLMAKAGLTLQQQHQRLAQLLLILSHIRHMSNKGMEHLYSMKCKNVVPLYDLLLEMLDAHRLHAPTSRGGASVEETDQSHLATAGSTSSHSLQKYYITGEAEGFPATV
Sequence of Aryl hydrocarbon receptor (Homo sapiens) (P35869 whole entry, looked up): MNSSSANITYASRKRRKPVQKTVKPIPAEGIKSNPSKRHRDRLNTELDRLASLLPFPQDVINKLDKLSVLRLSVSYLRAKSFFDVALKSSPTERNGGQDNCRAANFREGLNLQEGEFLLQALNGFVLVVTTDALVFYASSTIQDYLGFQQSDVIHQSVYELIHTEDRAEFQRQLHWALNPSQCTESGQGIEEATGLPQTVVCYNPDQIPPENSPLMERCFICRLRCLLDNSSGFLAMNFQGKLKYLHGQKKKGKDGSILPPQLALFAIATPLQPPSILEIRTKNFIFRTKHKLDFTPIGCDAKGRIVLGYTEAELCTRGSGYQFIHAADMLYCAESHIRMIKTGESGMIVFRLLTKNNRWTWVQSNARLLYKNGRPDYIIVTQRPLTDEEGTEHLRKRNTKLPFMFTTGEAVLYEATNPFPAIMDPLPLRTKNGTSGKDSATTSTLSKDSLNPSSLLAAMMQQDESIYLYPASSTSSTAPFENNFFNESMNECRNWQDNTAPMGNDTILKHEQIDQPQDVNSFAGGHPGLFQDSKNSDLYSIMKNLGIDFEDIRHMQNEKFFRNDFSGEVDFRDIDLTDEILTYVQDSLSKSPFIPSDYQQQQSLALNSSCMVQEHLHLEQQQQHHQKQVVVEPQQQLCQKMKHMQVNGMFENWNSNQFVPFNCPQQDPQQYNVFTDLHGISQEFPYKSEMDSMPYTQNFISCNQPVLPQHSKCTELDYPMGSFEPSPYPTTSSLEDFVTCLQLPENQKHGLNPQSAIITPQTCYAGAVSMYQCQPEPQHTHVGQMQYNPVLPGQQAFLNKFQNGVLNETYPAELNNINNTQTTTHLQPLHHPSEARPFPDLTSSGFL

CCCCOCC(C)OCC(C)O (stereo unspecified)
inactive: Potency [1] | Potency [2] | Potency [3] | outcome [4] | Potency [5] | Potency [6] | Potency [7] | outcome [8] | Potency [9] | Potency [10] | Potency [11] | Potency [12] | outcome [13] | outcome [14] | Potency [15] | Potency [16] | outcome [17] | outcome [18] | outcome [19]

CCN1CCCC(OC(=O)C(c2ccccc2)c2ccccc2)C1 (stereo unspecified)
active: Potency [20] 12.7 µM
inactive: Potency [2] | Potency [3] | outcome [4] | Potency [5] | Potency [6] | Potency [7] | Potency [9] | Potency [11] | outcome [13] | outcome [14] | Potency [15] | outcome [17] | outcome [18] | outcome [19]

NC(=S)Nc1cccc2ccccc12
inactive: activity change, negative = cytotoxic [20] -2.02% [at 8.44 µM] | activation [2] 0.336% [at 8.08 µM] | activity, negative = cytotoxicity [4] 13.6% [at 6.72 µM] | activity change, negative = cytotoxicity [8] -0.944% [at 8.47 µM] | activity, negative = inhibition [9] 16.7% [at 8.47 µM] | activity change, negative = cytotoxicity [10] 1.26% [at 8.47 µM] | activation [11] 0.499% [at 8.47 µM] | viability change, negative = cytotoxic [12] 1.55% [at 8.47 µM] | activation [13] -10.4% [at 7.08 µM] | activity change, negative = cytotoxicity [15] 9.83% [at 5.95 µM] | activation [16] -5.35% [at 8.36 µM] | viability change, negative = cytotoxic [17] 10% [at 8.36 µM] | activity change, negative = cytotoxicity [18] -5.69% [at 5.95 µM]

COC[C@H](c1ccc(C(F)(F)F)cc1)N1CCN(C2(C)CCN(C(=O)c3c(C)ncnc3C)CC2)C[C@H]1C
inactive: Potency [20] | Potency [2] | Potency [3] | outcome [4] | Potency [5] | Potency [6] | Potency [10] | Potency [11] | Potency [12] | outcome [13] | Potency [15] | outcome [17] | outcome [18] | outcome [19]

O=C(O)CCNC(=O)c1ccc(N=Nc2ccc(O)c(C(=O)O)c2)cc1
inactive: Potency [20] | Potency [2] | Potency [3] | outcome [4] | Potency [5] | Potency [6] | Potency [7] | Potency [9] | Potency [11] | outcome [13] | outcome [14] | Potency [15] | outcome [17] | outcome [18]

CC(=O)N[C@@H](CCC(N)=O)C(=O)O
inactive: Potency [20] | Potency [2] | Potency [3] | outcome [4] | Potency [5] | Potency [6] | Potency [7] | Potency [9] | Potency [10] | Potency [11] | Potency [12] | outcome [13] | Potency [15] | Potency [16] | outcome [17] | outcome [18] | outcome [19]

COc1cc(C(=O)N2CCOCC2)cc(OC)c1OC
inactive: Potency [20] | Potency [2] | outcome [4] | outcome [8] | Potency [9] | Potency [10] | Potency [11] | Potency [12] | outcome [13] | Potency [15] | Potency [16] | outcome [17] | outcome [18] | outcome [19]
